From PubChem BioAssay (NCATS)
Inconclusive results are not listed. The source made the active and inactive calls. The call rests on the fitted dose curve; in most records, active means well fitted cell-killing curve with a large enough effect; inconclusive means small, poorly fitted or top-dose-only effect, or effect the other way; inactive means flat fitted curve, though single readings scatter.

Tests used:
Assay in all cases: Primary qHTS to identify gynecologic anti-cancer compounds using libraries of approved drugs and bioactive compounds (AID 1345084); further: nearly all actives have a fitted effect of over 55% in size
C33A = conditions: Gynecologic cancer cell panel viability, ATPlite luminescence, 48 h; series mostly up to 57.5 µM
Procedure, shortened: (§1)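 Cells, 1,000 per well, plated 16 h, then exposed 48 h at 37 C to compounds. Viability by ATPlite luminescence after 15 min at room temperature.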

CAOV3 = conditions: Gynecologic cancer cell panel viability, ATPlite luminescence, 48 h; series mostly up to 57.5 µM
Procedure, shortened: as §1

CASKI = conditions: Gynecologic cancer cell panel viability, ATPlite luminescence, 48 h; series mostly up to 57.5 µM
Procedure, shortened: as §1

Es-2 = conditions: Gynecologic cancer cell panel viability, ATPlite luminescence, 48 h; series mostly up to 57.5 µM
Procedure, shortened: as §1

HeLa = conditions: Gynecologic cancer cell panel viability, ATPlite luminescence, 48 h; series mostly up to 57.5 µM
Procedure, shortened: as §1

Hek293T = conditions: Gynecologic cancer cell panel viability, ATPlite luminescence, 48 h, control line for the selectivity index; series mostly up to 57.5 µM
Procedure, shortened: as §1

JEG-3 = conditions: Gynecologic cancer cell panel viability, ATPlite luminescence, 48 h; series mostly up to 57.5 µM
Procedure, shortened: as §1

OV90 = conditions: Gynecologic cancer cell panel viability, ATPlite luminescence, 48 h; series mostly up to 57.5 µM
Procedure, shortened: as §1

PA-1 = conditions: Gynecologic cancer cell panel viability, ATPlite luminescence, 48 h; series mostly up to 57.5 µM
Procedure, shortened: as §1

SKOV3 = conditions: Gynecologic cancer cell panel viability, ATPlite luminescence, 48 h; series mostly up to 57.5 µM
Procedure, shortened: as §1

Tov-21-G = conditions: Gynecologic cancer cell panel viability, ATPlite luminescence, 48 h; series mostly up to 57.5 µM
Procedure, shortened: as §1

Tov112D = conditions: Gynecologic cancer cell panel viability, ATPlite luminescence, 48 h; series mostly up to 57.5 µM
Procedure, shortened: as §1
On the % scale 0 is the no-effect control and ±100 the full control effect.

COc1cc(OC)c(NC(=O)c2ccc(Cc3cc4c(cc3C)C(C)(C)CCC4(C)C)o2)c(OC)c1
inactive: Potency (C33A) | Potency (CAOV3) | Potency (CASKI) | Potency (Es-2) | Potency (HeLa) | Potency (Hek293T) | Potency (JEG-3) | Potency (OV90) | Potency (PA-1) | Potency (SKOV3) | Potency (Tov-21-G) | Potency (Tov112D)

O=C(Nc1ccccc1)N1CCC(Cc2cnc3ccccc3c2)CC1
inactive: Potency (C33A) | Potency (CAOV3) | Potency (CASKI) | Potency (Es-2) | Potency (HeLa) | Potency (Hek293T) | Potency (JEG-3) | Potency (OV90) | Potency (PA-1) | Potency (SKOV3) | Potency (Tov-21-G) | Potency (Tov112D)

CC(C)CCNc1ncccc1C(=O)N1CCN(Cc2ccccc2)CC1
inactive: Potency (C33A) | Potency (CAOV3) | Potency (CASKI) | Potency (Es-2) | Potency (HeLa) | Potency (Hek293T) | Potency (JEG-3) | Potency (OV90) | Potency (PA-1) | Potency (SKOV3) | Potency (Tov-21-G) | Potency (Tov112D)

C=C1C(=O)OC2CC3(C)C(O)C(=O)C=C(C)C3CC12 (stereo not given)
inactive: Potency (C33A) | Potency (CAOV3) | Potency (CASKI) | Potency (Es-2) | Potency (HeLa) | Potency (Hek293T) | Potency (JEG-3) | Potency (OV90) | Potency (PA-1) | Potency (SKOV3) | Potency (Tov-21-G) | Potency (Tov112D)

COC(=O)c1sccc1S(=O)(=O)Nc1ccc(Nc2ccccc2)cc1OC
inactive: Potency (C33A) | Potency (CAOV3) | Potency (CASKI) | Potency (Es-2) | Potency (HeLa) | Potency (Hek293T) | Potency (JEG-3) | Potency (OV90) | Potency (PA-1) | Potency (SKOV3) | Potency (Tov-21-G) | Potency (Tov112D)

CC(=O)O[C@@H]1[C@@H](O)[C@H](O[C@@H]2[C@@H](O)[C@@H](O)[C@H](O[C@H]3[C@H](O[C@H]4[C@H](O[C@H]5CC[C@@]6(C)C(CC[C@]7(C)C6CC=C6[C@@H]8CC(C)(C)CC[C@]8(C(=O)O)CC[C@]67C)[C@]5(C)CO)O[C@H](CO)[C@@H](O)[C@@H]4O)OC[C@@H](O)[C@@H]3O)O[C@H]2C)OC[C@H]1O (stereo not given in full)
inactive: activity change, negative = cytotoxicity (C33A) -4.66% [at 11.6 µM] | activity change, negative = cytotoxicity (CAOV3) 10.9% [at 11.6 µM] | activity change, negative = cytotoxicity (CASKI) 17% [at 11.6 µM] | activity change, negative = cytotoxicity (Es-2) -1.31% [at 11.6 µM] | activity change, negative = cytotoxicity (HeLa) 2.05% [at 11.6 µM] | activity change, negative = cytotoxicity (Hek293T) 1.05% [at 11.6 µM] | activity change, negative = cytotoxicity (JEG-3) 13.7% [at 11.6 µM] | activity change, negative = cytotoxicity (OV90) 10.1% [at 11.6 µM] | activity change, negative = cytotoxicity (PA-1) -1.55% [at 11.6 µM] | activity change, negative = cytotoxicity (SKOV3) 10.7% [at 11.6 µM] | activity change, negative = cytotoxicity (Tov-21-G) -11% [at 11.6 µM] | activity change, negative = cytotoxicity (Tov112D) -6.37% [at 11.6 µM]

C/C=C/CCC1Cc2cc(O)c(CCCC)c(O)c2C(=O)O1 (stereo not given)
inactive: Potency (C33A) | Potency (CAOV3) | Potency (CASKI) | Potency (Es-2) | Potency (HeLa) | Potency (Hek293T) | Potency (JEG-3) | Potency (OV90) | Potency (PA-1) | Potency (SKOV3) | Potency (Tov-21-G) | Potency (Tov112D)

C=C1CCN([C@H](C)[C@](O)(Cn2cncn2)c2ccc(F)cc2F)CC1
inactive: Potency (C33A) | Potency (CAOV3) | Potency (CASKI) | Potency (Es-2) | Potency (HeLa) | Potency (Hek293T) | Potency (JEG-3) | Potency (OV90) | Potency (PA-1) | Potency (SKOV3) | Potency (Tov-21-G) | Potency (Tov112D)

Cc1cn2c(n1)Cc1ccc(Cl)cc1C(c1ccc(N)cc1)=N2
inactive: Potency (C33A) | Potency (CAOV3) | Potency (CASKI) | Potency (Es-2) | Potency (HeLa) | Potency (Hek293T) | Potency (JEG-3) | Potency (OV90) | Potency (PA-1) | Potency (SKOV3) | Potency (Tov-21-G) | Potency (Tov112D)

Cn1ccc(NC(=O)c2cc(Oc3ccc(C(=O)N4CCC4)c(F)c3)c3c(c2)OC(C)(C)C3)n1
inactive: Potency (C33A) | Potency (CAOV3) | Potency (CASKI) | Potency (Es-2) | Potency (HeLa) | Potency (Hek293T) | Potency (JEG-3) | Potency (OV90) | Potency (PA-1) | Potency (SKOV3) | Potency (Tov-21-G) | Potency (Tov112D)

CC(C)(CO)c1cc2cc(NC(=O)C3(c4ccc5c(c4)OC(F)(F)O5)CC3)c(F)cc2n1CC(O)CO (stereo not given)
inactive: Potency (C33A) | Potency (CAOV3) | Potency (CASKI) | Potency (Es-2) | Potency (HeLa) | Potency (Hek293T) | Potency (JEG-3) | Potency (OV90) | Potency (PA-1) | Potency (SKOV3) | Potency (Tov-21-G) | Potency (Tov112D)

CC#C[C@@H](CC(=O)O)c1ccc(OCc2ccc(CN3CCC4(C=Cc5ccccc54)CC3)s2)cc1
inactive: Potency (C33A) | Potency (CAOV3) | Potency (CASKI) | Potency (Es-2) | Potency (HeLa) | Potency (Hek293T) | Potency (JEG-3) | Potency (OV90) | Potency (PA-1) | Potency (SKOV3) | Potency (Tov-21-G) | Potency (Tov112D)

COc1ccc(NC(=O)c2ccc(C(=N)N(C)C)cc2)c(C(=O)Nc2ccc(Cl)cn2)c1
inactive: Potency (C33A) | Potency (CAOV3) | Potency (CASKI) | Potency (Es-2) | Potency (HeLa) | Potency (Hek293T) | Potency (JEG-3) | Potency (OV90) | Potency (PA-1) | Potency (SKOV3) | Potency (Tov-21-G) | Potency (Tov112D)

CC12CCC3C1C(c1c(cc(O)c(C(=O)c4ccccc4)c1O)O2)C3(C)C (stereo not given)
inactive: Potency (C33A) | Potency (CAOV3) | Potency (CASKI) | Potency (Es-2) | Potency (HeLa) | Potency (Hek293T) | Potency (JEG-3) | Potency (OV90) | Potency (PA-1) | Potency (SKOV3) | Potency (Tov-21-G) | Potency (Tov112D)

Cc1ccccc1C(C(=O)NC1CCCCC1)N(C(=O)Cn1cnc2ccccc21)c1cccc(F)c1 (stereo not given)
inactive: Potency (C33A) | Potency (CAOV3) | Potency (CASKI) | Potency (Es-2) | Potency (HeLa) | Potency (Hek293T) | Potency (JEG-3) | Potency (OV90) | Potency (PA-1) | Potency (SKOV3) | Potency (Tov-21-G) | Potency (Tov112D)
